In the library only some 12% were active in any assay of this set; here they are far more common.
NS1 inh = qHTS Assay for Inhibitors of Influenza NS1 Protein Function; Potency, µM (doses to about 46.1 µM), for the others: at the highest dose activity, positive = more growth; actives 0.4% (n = 270,000); further: potency means the concentration at half of the fitted maximal effect; actives are rising curves; nearly all actives have a fitted effect of over 50% in size
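Recovery from NS1-induced slow growth read by OD600 in budding yeast switched to galactose assay medium (pH 6.0, -URA) at 1:100 dilution. Compound 23 nl per well; the matching strain lacking NS1 serves as control.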
SARS PLpro yeast = qHTS of Yeast-based Assay for SARS-CoV PLP; actives 0.19% (n = 330,000); S. cerevisiae expressing SARS-CoV PLpro, growth rescue; AID 485353, 2010; Potency, µM (series often up to 32.9 µM), without a hit: at the highest dose activity, positive = growth rescue, hits mostly activators; further: potency means the concentration at half of the fitted maximal effect; 0% is about no effect; nearly all actives have a fitted effect of over 55% in size
Shiga toxin inh = A qHTS for Small Molecule Inhibitors of Shiga Toxin; Vero cells, Shiga toxin protein synthesis inhibition reporter; inhibition, % at 38.7 µM; actives 9.2% (n = 290,000); in the data active means inhibition mostly above about 28%, no sharp cut-off; inactive means mostly below about 43%; further: 0% is about no effect
CHX counter = Cycloheximide Counterscreen for Small Molecule Inhibitors of Shiga Toxin; cell reporter, cycloheximide protein synthesis inhibition counterscreen; max response, %; actives 12% (n = 300,000); AID 2314, 2010; in the data active means max response mostly above about 13%, no sharp cut-off; inactive means mostly below about 14%; further: read at 38.3 µM for the half of the compounds with a filed dose; 0% is about no effect
* hit, by the source's call; ? = inconclusive; / = no result given; + = active, no number. Unless noted, the call rests on the fitted dose curve.

SMILES	NS1 inh	SARS PLpro yeast	Shiga toxin inh	CHX counter
CCCOc1ccc(N2C(=O)CC(N(Cc3ccccc3)N=O)C2=O)cc1 (stereo not given)	-6%	0%	30	6
O=C1CC(N2CCN(Cc3ccccc3)CC2)C(=O)N1c1ccccc1 (stereo not given)	2%	-5%	-7	-2
Cc1ccc(NC(=O)CCOc2ccccc2C)cc1F	-8%	-3%	38	30*
Cc1ccc(C(=O)O)cc1NC(=S)NC(=O)c1ccc(-c2ccccc2)cc1	7%	-1%	57*	31*
O=C(CCc1nnc(CCCCc2ccccc2)o1)NCCN1CCOC1=O	-31%	-5%	84*	21*
O=C(CC1SC(=Nc2ccccc2)N(CCc2c[nH]c3ccccc23)C1=O)Nc1ccccc1F (stereo not given)	7%	-8%	-4	-3
CCOC(=O)C1=C(COc2ccccc2)NC(=O)NC1c1ccc(Cl)cc1 (stereo not given)	15%	-8%	0	-1
Cc1c(C)n(CCCN(C)C)c2ncnc(Nc3ccccc3)c12	5%	0%	40	7
O=C(Nc1ccc(COc2ccccc2)cc1)Oc1ccccc1N1CCOCC1	-1%	-3%	22	17*
O=C(NNC(=O)c1ccc[nH]1)Nc1cc(Cl)cc(Cl)c1	4%	1%	31	15*
CCOC(=O)c1cnc(Nc2nc3ccccc3o2)nc1C	8%	0%	68*	36*
Fc1ccc(-c2csc(/C=C/c3ccc4c(c3)OCO4)n2)cc1	-3%	-18%	39*	20*
COc1ccc(C(=O)NC(=S)N2CCCc3ccccc32)cc1OC	11%	-1%	15	21*
Cc1nc2cc(NC(=O)NC(C)(C)C)ccc2n1C	-3%	0%	34	18*
O=C(Nc1ccc2nc3n(c(=O)c2c1)CCCC3)c1cccc(F)c1	-9%	0%	39*	42*
CCOc1ccc(N2C(=O)CC(NCC3CCCO3)C2=O)cc1 (stereo not given)	-3%	2%	5	-4
Cn1cc(Br)c(C(=O)N/N=C/c2cccc(OC3CSC3)c2)n1	10%	14%	+	57*
O=C(c1ccoc1)N1CCCC(N2CCN(c3cccc(Cl)c3)CC2)C1 (stereo not given)	-5%	-4%	21	14
Cc1ccc(CSc2nnc(SCC(=O)N/N=C/c3ccc(C(=O)O)cc3)s2)cc1	3%	2%	37	13*
c1ccc(CSc2nnc(-c3ccccn3)n2-c2ccccc2)cc1	-54%	-3%	-7	1
COC(=O)C(=N/Nc1ccccc1C(=O)OC)/C(C)=N/O	-87%	-20%	-9	-2
Cc1nc2cc3sc(C)nc3cc2s1	/	-4%	73*	33*
CCn1c(C)nc2cc(C(=O)NNC(=S)Nc3ccccc3OC)ccc21	0%	0%	33*	20*
COc1ccc(N(C)C(=S)Oc2ccc(C(=O)Nc3ccccc3)cc2)cc1	1%	6%	24	28
Cc1ccc(CN2CCc3[nH]c(=O)[nH]c(=O)c3C2)cc1	0%	1%	-6	-4
SMILES	NS1 inh	SARS PLpro yeast	Shiga toxin inh	CHX counter
O=C(/C=C/c1c[nH]c2ccccc12)c1cccc2ccccc12	-6%	-65%	37*	28*
COc1ccc(NC(=O)CSc2nnnn2C)cc1	9%	1%	19	-2
Cc1ccc(C)c(OC(=O)c2cncc(Br)c2)c1	-12%	-9%	12	-2
COc1ccc(CC(=O)Nc2ccc(-c3csc(C)n3)cc2)cc1	-10%	2%	35	13
S=C(NCCc1ccccc1)Nc1ccc(Cl)cc1Cl	6%	-2%	61*	34*
CSCCC(=O)Nc1nc(-c2ccccn2)cs1	/	7%	36	21*
Cc1ccc(C2=NS(=O)(=O)N(C)C(C(=O)Nc3cc(C)n(CC(=O)N4CCC(C)CC4)n3)=C2)cc1	15%	5%	-5	9
COc1ccccc1N1CCN(/N=C/c2cc(OC)c(OC)c(OC)c2)CC1	?	9%	15	9
COc1ccc(C(=O)OCC(=O)c2ccc(C3CCCCC3)cc2)cc1	6%	8%	7	13*
CCC1Nc2ncnc(N3CCOCC3)c2N(Cc2ccc(Cl)cc2)C1=O (stereo not given)	/	-3%	/	/
CC(C)(C)C(=O)Nc1ccc(-c2cnco2)cc1	1%	-1%	64*	21*
O=C(OCc1ccc(F)cc1)c1cc2ccccc2cc1O	-13%	-5%	15	8.6*
CC(C)OC(=O)c1ccc(NC(=O)c2cncc(Br)c2)cc1	-6%	-1%	25	20*
Nc1ccc(-c2nnc(-c3ccc(N)cc3)o2)cc1	-4%	-1%	73*	48*
CSc1ncccc1C(=O)N1CCN(S(=O)(=O)c2ccc3c(c2)OCCO3)CC1	/	2%	/	/
COc1cc(-c2nnc(COc3ccc4ccccc4c3)o2)cc(OC)c1OC	16%	-15%	-13	-3
CN(c1ccc(C(=O)N2CCOCC2)cc1)S(=O)(=O)c1ccc(Cl)cc1	-2%	10%	34*	10*
CC1(C)CC(=O)C(/C=N/c2ccccn2)=C(O)C1	10%	7%	11	7
Cc1c(NC(=S)NC(=O)Cc2ccccc2)cccc1C(=O)O	12%	2%	10	11
CCc1cc2c(=O)n3c(nc2s1)-c1[nH]c2ccc(OC)cc2c1CC3	1%	13%	21	15*
COc1ccc(Cl)cc1-c1csc(N)n1	-44%	-6%	-4	-2
Cc1ccc(S(=O)(=O)NCCC(=O)N2CCOCC2)cc1C	/	-1%	/	/
COc1cccc(C(=O)N2CCN(c3ncccn3)CC2)c1	1%	25%	-6	-3
CCOC(=O)Nc1ccc2c(c1)ncn2C1CCCCC1	-21%	-6%	82*	27*
O=C(NCCc1ccccc1F)N[C@@H](Cc1ccccc1)C(=O)O	-8%	1%	13	6
NNC(=O)c1nn(-c2ccccc2)cc1O	6%	10µM*	-19	0
O=C(Cc1ccsc1)Nc1ccccc1F	-1%	13%	40	8
C/C(CC(=O)Nc1ccccn1)=N\NC(=O)c1ccc2ccccc2c1	-1%	3%	28	15*
Cc1ccccc1Oc1ncnc(N)c1[N+](=O)[O-]	/	-2%	-7	3
COc1ccccc1CN1CC(C(=O)NCCc2ccccc2Cl)CCC1=O (stereo not given)	0%	-7%	59*	38*
